Reference: PubChem BioAssay (EPA / NIEHS)
Active and inactive are the calls of the source. How the source made its calls: active means hit-call score of the fitted dose curve at least 0.9, where 1 is the maximum; inactive means score below 0.9.

What was measured:
Conditions in all cases: mRNA level, 48 h; actives raise or lower the signal
[1] = read-out: DNA damage-inducible transcript 3 (DDIT3), DDIT3 (gene 1649); test: LTEA_HepaRG_DDIT3: Life Technologies and Expression Analysis (LTEA) Assay for DNA damage-inducible transcript 3 (DDIT3) using HepaRG (AID 2283488)
How it was run: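 Cells are human HepaRG liver cells treated for 48 h with eight half-log concentrations up to 100 uM in 0.5% DMSO. Transcript levels come from qRT-PCR normalized to three housekeeping genes, with activity fitted in both directions relative to vehicle.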

[2] = read-out: Pro-epidermal growth factor (Homo sapiens) (UniProt P01133); test: LTEA_HepaRG_EGF: Life Technologies and Expression Analysis (LTEA) Assay for Epidermal growth factor (EGF) using HepaRG (AID 2283489)
How it was run: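 HepaRG, 48 h dosing, 100 uM top, half-log x8, 0.5% DMSO. Readout: TaqMan qRT-PCR (Fluidigm array), housekeeping-normalized. Gain or loss of signal fit vs DMSO.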

[3] = read-out: Early growth response protein 1 (EGR1) transcription factor, EGR1 (gene 1958); test: LTEA_HepaRG_EGR1: Life Technologies and Expression Analysis (LTEA) Assay for Early growth response protein 1 (EGR1) transcription factor using HepaRG (AID 2283490)
How it was run: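 EGR1 expression change in human HepaRG after 48 h chemical exposure, assessed by housekeeping-normalized qRT-PCR; concentration-response up to 100 uM, fitted in both directions against DMSO controls.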

[4] = read-out: Ezrin (EZR), EZR (gene 7430); test: LTEA_HepaRG_EZR: Life Technologies and Expression Analysis (LTEA) Assay for Ezrin (EZR) using HepaRG (AID 2283491)
How it was run: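 HepaRG, 48 h chemical exposure, 8-pt half-log series from 100 uM, 0.5% DMSO vehicle, duplicates. Read-out: EZR mRNA by TaqMan qRT-PCR (Fluidigm array), housekeeping-normalized; bidirectional curve fit vs DMSO baseline.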

[5] = read-out: Cytochrome P450 3A7 (Homo sapiens) (UniProt P24462); test: LTEA_HepaRG_CYP3A7: Life Technologies and Expression Analysis (LTEA) Assay for CYP3A7 using HepaRG (AID 2283492)
How it was run: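 Human HepaRG liver cells, 48 h post-plating, switched to serum-free induction medium and exposed in duplicate for 48 h. Dosing: 100 uM top, half-log dilutions, 8 points, 0.5% DMSO vehicle. Read-out: CYP3A7 mRNA, gain or loss fitted against DMSO baseline.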

[6] = read-out: Fatty Acid-Binding Protein 1 (FABP1), FABP1 (gene 2168); test: LTEA_HepaRG_FABP1: Life Technologies and Expression Analysis (LTEA) Assay for Fatty Acid-Binding Protein 1 (FABP1) using HepaRG (AID 2283494)
How it was run: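 Values reflect bidirectional concentration-response fitting of FABP1 mRNA change against 0.5% DMSO controls. Human HepaRG cultures received eight half-log doses (top 100 uM) for 48 h; expression quantified by TaqMan qRT-PCR with housekeeping-gene normalization.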

[7] = read-out: Cytochrome P450 4A22 (Homo sapiens) (UniProt Q5TCH4); test: LTEA_HepaRG_CYP4A22: Life Technologies and Expression Analysis (LTEA) Assay for Cytochrome P450 4A22 (CYP4A22) using HepaRG (AID 2283495)
How it was run: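 Readout is CYP4A22 transcript induction or loss, quantified by qRT-PCR and normalized to ACTB, GAPDH and POLR2A. Human HepaRG cells receive test chemicals for 48 h at eight half-log concentrations from 100 uM in 0.5% DMSO.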

[8] = read-out: Glutathione S-Transferase (GSTA2), GSTA2 (gene 2939); test: LTEA_HepaRG_GSTA2: Life Technologies and Expression Analysis (LTEA) Assay for Glutathione S-Transferase (GSTA2) using HepaRG (AID 2283497)
How it was run: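 Oxidative-stress marker GSTA2 is quantified by TaqMan qRT-PCR in HepaRG cultures treated 48 h across an eight-point range to 100 uM. Expression is normalized to endogenous controls and compared with 0.5% DMSO vehicle.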

[9] = read-out: Glutamate-cysteine ligase catalytic (GCLC), GCLC (gene 2729); test: LTEA_HepaRG_GCLC: Life Technologies and Expression Analysis (LTEA) Assay for Glutamate-cysteine ligase catalytic (GCLC) using HepaRG (AID 2283498)
How it was run: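 Oxidative-stress marker GCLC is measured as mRNA change in human HepaRG liver cells after 48 h chemical treatment in 0.5% DMSO, eight concentrations from 100 uM. Activity is fitted bidirectionally against vehicle.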

[10] = read-out: growth arrest and DNA damage 45 (GADD45G), GADD45G (gene 10912); test: LTEA_HepaRG_GADD45G: Life Technologies and Expression Analysis (LTEA) Assay for growth arrest and DNA damage 45 (GADD45G) using HepaRG (AID 2283499)
How it was run: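 Gain or loss of GADD45G mRNA, quantified by TaqMan qRT-PCR against three housekeeping genes, is fitted in both directions relative to 0.5% DMSO. Human HepaRG cultures receive test chemical for 48 h at up to 100 uM.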

[11] = read-out: Glutamate-cysteine ligase regulatory (GCLM), GCLM (gene 2730); test: LTEA_HepaRG_GCLM: Life Technologies and Expression Analysis (LTEA) Assay for Glutamate-cysteine ligase regulatory (GCLM) using HepaRG (AID 2283500)
How it was run: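 Endpoint is GCLM transcript level by qRT-PCR, normalized to three housekeeping genes, after 48 h chemical exposure of human HepaRG cells (0.5% DMSO vehicle, top 100 uM, half-log dilutions). Fitting was bidirectional relative to DMSO.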

[12] = read-out: Glutathione S-transferase M3 (GSTM3), GSTM3 (gene 2947); test: LTEA_HepaRG_GSTM3: Life Technologies and Expression Analysis (LTEA) Assay for Glutathione S-transferase M3 (GSTM3) using HepaRG (AID 2283501)
How it was run: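 HepaRG, plated 48 h, then serum-free induction medium; test chemical 48 h, duplicate; 100 uM top, half-log x8, 0.5% DMSO. Read-out: GSTM3 mRNA (TaqMan qRT-PCR, Fluidigm array). Bidirectional fit vs DMSO.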

[13] = read-out: Heat shock 70 kDa protein 1 (HSPA1A), gene 3303; test: LTEA_HepaRG_HSPA1A: Life Technologies and Expression Analysis (LTEA) Assay for Heat shock 70 kDa protein 1 (HSPA1A) using HepaRG (AID 2283502)
How it was run: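 Cells were plated and cultured for 48 h, then switched to serum-free induction medium. Chemicals were added at eight half-log concentrations up to 100 uM for 48 h. RNA was then isolated and HSPA1A measured by qRT-PCR with bidirectional curve fitting against DMSO.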

[14] = read-out: Hypoxia-inducible factor 1-alpha (Homo sapiens) (UniProt Q16665); test: LTEA_HepaRG_HIF1A: Life Technologies and Expression Analysis (LTEA) Assay for Hypoxia-inducible factor 1 (HIF1A) Trancription factor using HepaRG (AID 2283503)
How it was run: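 HIF1A transcript level read by qRT-PCR (ACTB, GAPDH, POLR2A normalization) after 48 h chemical exposure of HepaRG cultures. Eight half-log concentrations, top 100 uM, 0.5% DMSO vehicle, duplicates; bidirectional curve fit against DMSO baseline.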

[15] = read-out: 3-Hydroxy-3-Methylglutaryl-CoA Synthase 2 (HMGCS2), HMGCS2 (gene 3158); test: LTEA_HepaRG_HMGCS2: Life Technologies and Expression Analysis (LTEA) Assay for 3-Hydroxy-3-Methylglutaryl-CoA Synthase 2 (HMGCS2) using HepaRG (AID 2283504)
How it was run: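 HepaRG, plated 48 h then switched to serum-free induction media; cmpd 8-pt, max 100 uM, 1/2-log, 0.5% DMSO, n=2, 48 h. HMGCS2 mRNA by Fluidigm TaqMan qRT-PCR, ACTB/GAPDH/POLR2A norm; bidirectional fit vs DMSO.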

[16] = read-out: HGF (gene 3082); test: LTEA_HepaRG_HGF: Life Technologies and Expression Analysis (LTEA) Assay for Hepatocyte Growth Facto (HGF) using HepaRG (AID 2283505)
How it was run: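 Read-out is HGF transcript level by qRT-PCR, normalized to three housekeeping genes, fitted bidirectionally against 0.5% DMSO vehicle. Human HepaRG cells received test chemicals for 48 h at up to 100 uM.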

[17] = read-out: Insulin Like Growth Factor 1 (IGF1), IGF1 (gene 3479); test: LTEA_HepaRG_IGF1: Life Technologies and Expression Analysis (LTEA) Assay for Insulin Like Growth Factor 1 (IGF1) using HepaRG (AID 2283506)
How it was run: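 Cells are thawed, plated and cultured 48 h, then exposed in duplicate to chemical (highest 100 uM, half-log steps, 0.5% DMSO) for another 48 h. Total RNA is analysed by Fluidigm qRT-PCR for IGF1 expression relative to vehicle.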

[18] = read-out: Intercellular Adhesion Molecule 1 (ICAM1), ICAM1 (gene 3383); test: LTEA_HepaRG_ICAM1: Life Technologies and Expression Analysis (LTEA) Assay for Intercellular Adhesion Molecule 1 (ICAM1) using HepaRG (AID 2283507)
How it was run: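 Readout is qRT-PCR mRNA level, normalized to three housekeeping genes and fitted bidirectionally against 0.5% DMSO vehicle. Human HepaRG cultures received compound for 48 h, top concentration 100 uM with half-log dilutions.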

[19] = read-out: CYP3A5 (gene 1577); test: LTEA_HepaRG_CYP3A5: Life Technologies and Expression Analysis (LTEA) Assay for CYP3A5 using HepaRG (AID 2283493)
How it was run: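 Human HepaRG hepatic cells receive 48 h chemical treatment at eight concentrations (half-log steps from 100 uM) in 0.5% DMSO. Expression of CYP3A5 is quantified by Fluidigm qRT-PCR and normalized to three reference genes.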

Chain of Cytochrome P450 3A7 (Homo sapiens) (P24462 whole entry, looked up): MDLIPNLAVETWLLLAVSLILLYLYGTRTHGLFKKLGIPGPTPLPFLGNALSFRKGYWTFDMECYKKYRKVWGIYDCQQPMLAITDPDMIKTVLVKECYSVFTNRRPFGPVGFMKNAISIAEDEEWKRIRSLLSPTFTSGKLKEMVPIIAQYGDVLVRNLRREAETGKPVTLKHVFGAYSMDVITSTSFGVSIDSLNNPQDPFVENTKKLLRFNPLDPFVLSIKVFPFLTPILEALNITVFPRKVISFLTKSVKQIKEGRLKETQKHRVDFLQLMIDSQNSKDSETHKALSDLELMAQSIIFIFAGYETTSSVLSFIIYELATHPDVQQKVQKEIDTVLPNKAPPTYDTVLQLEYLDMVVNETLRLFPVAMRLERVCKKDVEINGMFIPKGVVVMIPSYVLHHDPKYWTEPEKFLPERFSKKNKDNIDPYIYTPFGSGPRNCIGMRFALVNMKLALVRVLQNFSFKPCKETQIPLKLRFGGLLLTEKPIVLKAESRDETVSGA
Chain of Hypoxia-inducible factor 1-alpha (Homo sapiens) (Q16665 whole entry, looked up): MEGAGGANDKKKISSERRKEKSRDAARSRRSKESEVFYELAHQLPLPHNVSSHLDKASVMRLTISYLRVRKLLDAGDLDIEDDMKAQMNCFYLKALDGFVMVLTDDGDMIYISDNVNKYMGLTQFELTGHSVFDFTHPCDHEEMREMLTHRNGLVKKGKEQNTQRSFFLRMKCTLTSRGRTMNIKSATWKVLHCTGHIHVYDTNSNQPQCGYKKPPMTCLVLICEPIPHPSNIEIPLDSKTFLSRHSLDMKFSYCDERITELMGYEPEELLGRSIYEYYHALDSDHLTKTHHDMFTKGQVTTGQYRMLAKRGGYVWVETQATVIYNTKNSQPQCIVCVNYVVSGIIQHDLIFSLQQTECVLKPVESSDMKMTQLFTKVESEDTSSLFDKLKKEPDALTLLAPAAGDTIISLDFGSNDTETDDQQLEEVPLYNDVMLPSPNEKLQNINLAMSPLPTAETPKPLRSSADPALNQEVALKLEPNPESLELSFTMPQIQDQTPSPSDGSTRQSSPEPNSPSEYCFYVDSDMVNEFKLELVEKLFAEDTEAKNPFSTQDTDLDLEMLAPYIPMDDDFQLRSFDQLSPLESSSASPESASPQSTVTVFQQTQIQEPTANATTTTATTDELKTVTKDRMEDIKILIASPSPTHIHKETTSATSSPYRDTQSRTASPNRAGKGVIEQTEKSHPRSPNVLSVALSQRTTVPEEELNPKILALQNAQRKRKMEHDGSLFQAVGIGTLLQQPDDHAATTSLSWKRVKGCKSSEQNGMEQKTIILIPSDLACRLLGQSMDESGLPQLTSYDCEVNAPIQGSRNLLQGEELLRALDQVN

In the case of O=NO, the outcome [1] is reported as “inactive”, the outcome [2] is reported as “inactive” and the outcome [3] is reported as “inactive”. For the same compound, the outcome [4] was “inactive”, the outcome [5] was “inactive” and the outcome [6] was “inactive”. The outcome [7] was “inactive”, the outcome [8] was “inactive” and the outcome [9] was “inactive”. For the same compound, the outcome [10] was “inactive”, the outcome [11] was “inactive” and the outcome [12] was “inactive”. The outcome [13] was “inactive”, the outcome [14] was “inactive” and the outcome [15] was “inactive”. The outcome [16] was “inactive”, the outcome [17] was “inactive” and the outcome [18] was “inactive”.
With CC(C)NCC(O)c1ccc(O)c(O)c1 (configuration not stated) the outcome [1] was “inactive”, the outcome [2] was “inactive” and the outcome [3] was “inactive”. The AC50 [4] was 1.8 µM (active), the AC50 [6] was 0.479 µM (active) and the outcome [7] was “inactive”. The AC50 [8] was 0.222 µM (active), the outcome [9] was “inactive” and the outcome [10] was “inactive”. The outcome [11] was “inactive”, the AC50 [12] was 0.273 µM (active) and the AC50 [13] was 0.116 µM (active). The AC50 [16] was 0.166 µM (active), the outcome [17] was “inactive” and the outcome [18] was “inactive”.
With CO[C@@H]1COCC[C@@H]1N[C@@H]1CC[C@@](C(=O)N2CCc3ncc(C(F)(F)F)cc3C2)(C(C)C)C1 the outcome [1] was “inactive”, the outcome [2] was “inactive” and the outcome [3] was “inactive”. The outcome [4] was “inactive”, the outcome [5] was “inactive” and the outcome [6] was “inactive”. For the same compound, the outcome [7] was “inactive”, the outcome [8] was “inactive” and the outcome [9] was “inactive”. The outcome [10] was “inactive”, the outcome [11] was “inactive” and the outcome [12] was “inactive”. For the same compound, the outcome [13] was “inactive”, the outcome [14] was “inactive” and the outcome [15] was “inactive”. For the same compound, the outcome [16] was “inactive”, the outcome [17] was “inactive” and the outcome [18] was “inactive”.
For c1ccc2occc2c1, the outcome [1] was “inactive”, the outcome [2] was “inactive” and the outcome [3] was “inactive”. For the same compound, the outcome [4] was “inactive”, the outcome [5] was “inactive” and the outcome [6] was “inactive”. For the same compound, the outcome [7] was “inactive”, the outcome [8] was “inactive” and the outcome [9] was “inactive”. The outcome [10] was “inactive”, the outcome [11] was “inactive” and the outcome [12] was “inactive”. For the same compound, the outcome [13] was “inactive”, the outcome [14] was “inactive” and the outcome [16] was “inactive”. For the same compound, the outcome [17] was “inactive” and the outcome [18] was “inactive”.
For O=C1OC(c2ccc(O)cc2)(c2ccc(O)cc2)c2ccccc21, the outcome [1] was “inactive”, the outcome [2] was “inactive” and the outcome [3] was “inactive”. The outcome [4] was “inactive”, the AC50 [19] was 62.1 µM (active) and the outcome [6] was “inactive”. The outcome [7] was “inactive”, the AC50 [8] was 78.5 µM (active) and the AC50 [9] was 32 µM (active). The outcome [10] was “inactive”, the outcome [11] was “inactive” and the AC50 [12] was 50 µM (active). For the same compound, the AC50 [13] was 50 µM (active), the AC50 [15] was 67.6 µM (active) and the AC50 [16] was 79.4 µM (active). The outcome [17] was “inactive” and the outcome [18] was “inactive”.
With CC(C)OC(=O)C(C)(C)Oc1ccc(C(=O)c2ccc(Cl)cc2)cc1 the outcome [1] was “inactive”, the outcome [2] was “inactive” and the outcome [3] was “inactive”. For the same compound, the AC50 [4] was 0.536 µM (active), the outcome [5] was “inactive” and the AC50 [6] was 50 µM (active). The AC50 [7] was 2.19 µM (active), the outcome [8] was “inactive” and the outcome [9] was “inactive”. For the same compound, the outcome [10] was “inactive”, the outcome [11] was “inactive” and the outcome [12] was “inactive”. For the same compound, the outcome [13] was “inactive”, the AC50 [15] was 4.29 µM (active) and the outcome [16] was “inactive”. For the same compound, the outcome [17] was “inactive” and the outcome [18] was “inactive”.
